Tau FP inhib: blocks human tau fibril formation measured by polarization. P10636. K18 P301L tau heparin fibrillization, Alexa594 FP, 6 h. Potency, µM (titrated, usually from 57.7 µM), for inactives: at the top dose activity, negative = inhibition, hits mostly inhibitors. 0.39% of 280,000 active. AID 1468; further: potency means the concentration at half of the fitted maximal effect; nearly all actives have a fitted effect of over 55% in size
Target sequence (P10636 561-689 P618L limits assumed): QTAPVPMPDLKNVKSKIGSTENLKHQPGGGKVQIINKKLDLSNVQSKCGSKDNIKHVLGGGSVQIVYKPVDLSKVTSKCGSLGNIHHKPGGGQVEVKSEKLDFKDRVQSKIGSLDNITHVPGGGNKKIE
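Recombinant K18 P301L […], labeled with Alexa 594 at 0.24 uM over 15 uM unlabeled; heparin inducer 20 uM final; 37 C, 6 hr; FP endpoint.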
Tau fluor counter: counter-screen for tau fibril formation inhibitors. tau K18 P301L Alexa594 fluorescence, heparin fibrillization. Potency, µM (titrated, usually from 57.7 µM), inactives show top-dose activity change, negative = decrease. 0.93% of 280,000 active; further: potency means the concentration at half of the fitted maximal effect; nearly all actives have a fitted effect of over 55% in size
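Human K18 P301L tau (15 uM unlabeled plus 0.24 uM Alexa 594-labeled, final) in 100 mM sodium acetate pH 7 was mixed with compound and 20 uM heparin and incubated 6 hr at 37 C.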
Tau fibril ThT: blocks human tau fibril formation measured by thioflavin T | P10636 | recombinant tau K18 P301L (four-repeat tau fragment), heparin-induced fibrillization, ThT fluorescence | 2.1% of 270,000 active | Potency, µM (series often up to 57.4 µM), inactives show at the highest dose activity, negative = inhibition, hits mostly inhibitors | AID 1460; further: potency means the concentration at half of the fitted maximal effect; nearly all actives have a fitted effect of over 55% in size
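Tau K18 P301L fragment (15 uM unlabeled plus 0.24 uM Alexa 594-labeled) in 100 mM sodium acetate pH 7 with compound, fibrillization induced by 20 uM heparin for 6 hr at 37 C. Thioflavin T (30 uM) added, fluorescence read after 1 hr (ex 450, em 510 nm).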
KDM4E inh: inhibitors of human JMJD2E histone demethylase | B2RXH2 | JMJD2E catalytic domain, FDH-coupled NADH fluorescence (FDH is formaldehyde dehydrogenase) | Potency, µM (top dose mostly 57.1 µM), without a hit: at the top dose activity change, negative = inhibition, most hits filed as inhibitors | 1.6% of 230,000 active | AID 2147; active means well fitted inhibition curve with a large enough effect, not every such curve was filed as active; inconclusive means small, poorly fitted or top-dose-only effect, or another doubt; inactive means no such curve, though single readings can be large or run the other way;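 further: potency means the concentration at half of the fitted maximal effect; 0% = wells with enzyme and -100% = buffer wells without enzyme; nearly all actives have a fitted effect of over 50% in size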
Target sequence (B2RXH2 1-337 limits assumed): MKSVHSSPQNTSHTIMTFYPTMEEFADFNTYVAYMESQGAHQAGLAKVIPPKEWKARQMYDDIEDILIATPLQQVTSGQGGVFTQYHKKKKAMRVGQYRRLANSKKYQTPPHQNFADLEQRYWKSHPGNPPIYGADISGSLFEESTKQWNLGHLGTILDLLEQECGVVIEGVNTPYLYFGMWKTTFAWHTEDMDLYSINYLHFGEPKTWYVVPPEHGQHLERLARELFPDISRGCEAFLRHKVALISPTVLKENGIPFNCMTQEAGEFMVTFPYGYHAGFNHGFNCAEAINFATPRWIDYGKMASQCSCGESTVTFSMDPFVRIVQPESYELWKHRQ
Coupling enz: coupling enzyme interference in Giardia aldolase counter-screen; activity change, negative = inhibition, % at 58.2 µM, hits read low; coupling enzyme system counterscreen, AmpLite Red fluorescence; 0.67% of 290,000 active; in the data active means activity change below about -30%
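Activity here indicates interference with the coupling reaction, not aldolase inhibition. Compounds at 57.5 uM final met coupling enzymes for 10 min at RT; substrate and AmpLite Red detection followed, with a 525/598 nm fluorescence read after 20 min.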
Sfp inh: Sfp phosphopantetheinyl transferase inhibition; Q9F4F7; Biochemical Sfp PPTase activity, qHTS; Potency, µM, for inactives: largest response in the series, negative = inhibition, actives largely listed as inhibitors; 3.5% of 310,000 active; AID 1490;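 further: the enzyme is Sfp with the accession as filed and its product quenches rhodamine fluorescence; potency means the concentration at half of the fitted maximal effect; 0% = enzyme reaction without inhibitor and -100% = no enzyme wells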
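Buffer: 50 mM Hepes-Na pH 7.6, 10 mM MgCl2, 0.01% Nonidet P-40, 0.01% BSA. Enzyme 15 nM, pre-exposed to compound 15 min; substrates then added and fluorescence change tracked over 30 min.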
Starred values were filed as active, the others as inactive; ! = not confirmed by another sample; [ ] = dose if it differs, or a comment. Most compounds without a hit are left out; they make up all but 5.3% or so of the library. Unless noted, the call rests on the fitted dose curve; in most records, active means well fitted curve in the direction sought with a large enough effect; inconclusive means small, poorly fitted or top-dose-only effect, or another doubt; inactive means no such curve, though single readings can be large; an effect the other way counts as inactive or inconclusive. Unless noted, on the % scale 0 is the no-effect control and ±100 the full control effect.

What do the screens show for `CCc1ccc2[nH]c(O)c(N=Nc3nc(-c4ccccc4)cs3)c2c1`?
Tau FP inhib: 10%; Tau fluor counter: inconclusive; Tau fibril ThT: 4.5µM*; KDM4E inh: -2%; Coupling enz: -2; Sfp inh: -15%

What do the screens show for `O=C1OCCN1CCNCc1cn(-c2ccc(F)cc2)nc1-c1ccccc1Cl`?
Tau FP inhib: -2%; Tau fluor counter: -6%; Tau fibril ThT: -3%; KDM4E inh: 1%; Coupling enz: 2; Sfp inh: 8%

Results for CCN1C(=C(C#N)C#N)C=Cc2cc(C)ccc21 ?
Tau FP inhib: -6%; Tau fluor counter: -11%; Tau fibril ThT: 10%; KDM4E inh: -17%; Coupling enz: 0; Sfp inh: 6%

Results for CCC(C)CC(C)CC(C)C(=O)/C=C(/O)C(C)CC(C)C/C=C/C(C)C(O)C(C)C(O)CC1CCC(C)(C)O1 (centres undefined) ?
Coupling enz: 6; Sfp inh: 0%

Results for COC(=O)c1ccc(NC(=O)CC2C(=O)N(c3cccc(F)c3)C(=O)N2CC(C)C)cc1 (centres undefined) ?
Tau FP inhib: -7%; Tau fluor counter: -23%; Tau fibril ThT: -3%

How did CCOc1ccc(CNC(=O)C2Cc3ccccc3N2C(=O)CC)cc1OC (centres undefined) do in these assays?
Tau FP inhib: 7%; Tau fluor counter: -3%; Tau fibril ThT: -4%

What do the screens show for `C[C@@]12CCC[C@H]1C1CC[C@H]3C[C@H](O)CC[C@]3(C)C1CC2` (some centres undefined)?
Tau FP inhib: 1%; Tau fluor counter: -9%; Tau fibril ThT: -12%; Sfp inh: 26%

Results for CC(C)(C)c1cc(-c2nc(N)nc(N)n2)cc(C(C)(C)C)c1 ?
Tau FP inhib: 28µM*; Tau fluor counter: -6%; Tau fibril ThT: inconclusive; KDM4E inh: inconclusive; Coupling enz: -2; Sfp inh: 46%

What do the screens show for `Cc1ccc2[nH]c3nc(CCCn4ccnc4-c4ccccc4)nnc3c2c1`?
Tau FP inhib: -1%[11.6 µM]; Tau fluor counter: -3%[11.6 µM]; Tau fibril ThT: -8%[11.5 µM]; Coupling enz: -4; Sfp inh: 7%

How did O=C(CN1C(=O)COc2ccccc21)NCCCN1CCc2ccccc2C1 do in these assays?
Tau FP inhib: 2%; Tau fluor counter: 0%; Tau fibril ThT: 4%; KDM4E inh: -4%; Coupling enz: 1; Sfp inh: 20µM*

How did COC1=C/C(=C/c2c(O)c(C#N)c3ccccn23)C=CC1=O do in these assays?
Tau FP inhib: -11%; Tau fluor counter: -21%; Tau fibril ThT: 14µM*; KDM4E inh: inconclusive; Coupling enz: -3; Sfp inh: inconclusive

How did O=C(Nc1ccc(Br)cc1)c1cccc(S(=O)(=O)Nc2ccc(Br)cc2)c1 do in these assays?
Coupling enz: 0; Sfp inh: 15%

What do the screens show for `Cc1ccc(C)c(N2CCN(C(=O)c3ccc4nc(-c5ccco5)c(-c5ccco5)nc4c3)CC2)c1`?
Tau FP inhib: 8%; Tau fluor counter: -22%; Tau fibril ThT: inconclusive; KDM4E inh: inconclusive; Sfp inh: 20µM*

What do the screens show for `COc1ccc(N/C=C/C(=O)c2sc(-c3ccccc3)nc2C)cc1`?
Tau FP inhib: 8%; Tau fluor counter: inconclusive; Tau fibril ThT: 2.5µM*; KDM4E inh: 1%; Coupling enz: 3; Sfp inh: inconclusive

Results for Cc1cccc(N2CCN(C(=S)c3ccc([N+](=O)[O-])cc3)CC2)c1 ?
Tau FP inhib: -3%; Tau fluor counter: 4%; Tau fibril ThT: 10%; KDM4E inh: -1%; Coupling enz: -5; Sfp inh: 25µM*

What do the screens show for `CCC(C)[C@@H](NC(=O)OC(C)(C)C)c1nnc(S(=O)(=O)Cc2cccc(C)c2)o1` (some centres undefined)?
Tau FP inhib: -9%; Tau fluor counter: -2%; Tau fibril ThT: 7%; KDM4E inh: 8%; Coupling enz: -3; Sfp inh: 25µM*

How did COC(=O)c1sc(=S)n(-c2cc(F)ccc2F)c1N do in these assays?
Tau FP inhib: -3%; Tau fluor counter: -5%; Tau fibril ThT: -6%; KDM4E inh: -12%; Coupling enz: 1; Sfp inh: 50µM*

What do the screens show for `Cc1ccc(C)c(N2CCN(C(=O)c3cc4c(=O)oc5ccccc5c4s3)CC2)c1`?
Tau FP inhib: -4%; Tau fluor counter: -13%; Tau fibril ThT: -4%

How did COc1ccc(CCC(=O)NC2CC(=O)N(c3ccc(C)c(C)c3)C2)cc1 (centres undefined) do in these assays?
Tau FP inhib: -7%; Tau fluor counter: -5%; Tau fibril ThT: -7%

How did Cc1ccc(C2NC(=O)c3c(sc4c3CCN(C)C4)N2)s1 (centres undefined) do in these assays?
Tau FP inhib: inconclusive; Tau fluor counter: -14%; Tau fibril ThT: 14µM*; KDM4E inh: inconclusive; Coupling enz: 0; Sfp inh: -2%

How did O=C(CCN1C(=O)/C(=C\c2cccs2)SC1=S)Nc1ccc(C(=O)O)cc1 do in these assays?
Sfp inh: 13%

How did O[C@@H]1[C@@H]2c3cc4c(cc3CN3CCC(=C[C@@H]1O)[C@H]23)OCO4 do in these assays?
KDM4E inh: -4%[25.5 µM]; Coupling enz: 0; Sfp inh: 9%

How did O=C(NC(Cc1ccccc1)C(=O)O)/C(=C\c1ccco1)NC(=O)c1ccccc1 (centres undefined) do in these assays?
Tau FP inhib: 1%; Tau fluor counter: -4%; Tau fibril ThT: -7%; KDM4E inh: inconclusive; Coupling enz: -3; Sfp inh: 35µM*

How did Cc1ccccc1Nc1c(-c2c[nH]c3ccccc23)nc2ccccn12 do in these assays?
Tau FP inhib: 4%; Tau fluor counter: inconclusive; Tau fibril ThT: -13%

How did O=C(Nc1ccc2c(c1)OCO2)Nc1ccc2c(c1)OCO2 do in these assays?
Tau FP inhib: 7%; Tau fluor counter: -12%; Tau fibril ThT: -17%; KDM4E inh: 3%; Coupling enz: -4; Sfp inh: 0%

What do the screens show for `N#Cc1c(NC(=O)CCCC(=O)O)sc2c1CCCCC2`?
Tau FP inhib: 8%; Tau fluor counter: -9%; Tau fibril ThT: -12%; KDM4E inh: -1%; Coupling enz: -5; Sfp inh: 56µM*

How did COc1ccc(NC(=O)c2cc(N3C(=O)C4C5CCC(C5)C4C3=O)ccc2Cl)c(OC)c1 (centres undefined) do in these assays?
Coupling enz: 3; Sfp inh: 7%

Results for COc1ccc(Nc2nc(N)nc(CSc3nc4cc(OC)ccc4s3)n2)cc1 ?
Tau FP inhib: -2%; Tau fluor counter: 14µM*[quencher]; Tau fibril ThT: inconclusive

How did C=CCN=c1scc(C)n1/N=C/c1ccc(O)c(O)c1 do in these assays?
Tau FP inhib: 3%; Tau fluor counter: inconclusive; Tau fibril ThT: inconclusive; KDM4E inh: 16µM*; Coupling enz: -10; Sfp inh: 32µM*

How did CCOC(=O)Cn1c(=O)oc2cc(S(=O)(=O)N3CCN(c4ccc(Cl)cc4)CC3)ccc21 do in these assays?
Tau FP inhib: -6%; Tau fluor counter: -21%; Tau fibril ThT: 7%
